# Measurements published in article PMC7862700, “An all-to-all approach to the identification of sequence-specific readers for epigenetic DNA modifications on cytosine”.
# Legend:
# Test in all cases: DAPPL (digital affinity profiling via proximity ligation, sequencing); 10 mM Tris-HCl pH 7.5, 50 mM NaCl, 1 mM DTT, 4% glycerol, room temperature, 30 min; GST-TFs on glutathione beads, 16-mer random dsDNA library, 0.1% formaldehyde crosslink after washing; high values mean tight binding
# [1] = target: T1, FLI1 (Homo sapiens, UniProt Q01543 1-452); conditions: protein: recombinant; tags: N-terminal GST; dsDNA, one strand shown
# T1 sequence: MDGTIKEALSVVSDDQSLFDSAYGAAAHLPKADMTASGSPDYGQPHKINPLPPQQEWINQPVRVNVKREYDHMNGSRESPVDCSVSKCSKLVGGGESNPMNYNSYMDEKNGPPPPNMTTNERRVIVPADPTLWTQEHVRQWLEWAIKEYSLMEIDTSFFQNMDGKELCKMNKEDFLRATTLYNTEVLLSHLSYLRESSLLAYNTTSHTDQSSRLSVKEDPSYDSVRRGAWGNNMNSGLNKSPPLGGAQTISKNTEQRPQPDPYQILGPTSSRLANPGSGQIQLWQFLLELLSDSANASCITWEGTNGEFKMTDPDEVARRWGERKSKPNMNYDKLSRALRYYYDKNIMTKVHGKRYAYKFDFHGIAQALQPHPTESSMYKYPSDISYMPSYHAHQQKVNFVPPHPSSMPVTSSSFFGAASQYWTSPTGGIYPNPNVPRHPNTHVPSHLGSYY
# Summary of the method: (§1)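 Pools of DNA-barcoded human transcription factors, expressed in yeast as GST fusions on glutathione beads and combined with a tag-only sample, were incubated with 200 nmole of a 16-mer random double-stranded DNA library. Incubation took 30 min at room temperature in Tris/NaCl/DTT/glycerol buffer and was followed by washing, 0.1% formaldehyde crosslinking, proximity ligation (BsaI/T4 ligase, 1 h, 37 °C), PCR amplification and sequencing on an Illumina NextSeq500. Binding signal is the ratio of a hexamer's read frequency for a factor to its frequency for the tag-only sample.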
# [2] = target: T2, ELK1 (Homo sapiens, UniProt P19419 1-428); conditions: protein: recombinant; tags: N-terminal GST; dsDNA, one strand shown
# T2 sequence: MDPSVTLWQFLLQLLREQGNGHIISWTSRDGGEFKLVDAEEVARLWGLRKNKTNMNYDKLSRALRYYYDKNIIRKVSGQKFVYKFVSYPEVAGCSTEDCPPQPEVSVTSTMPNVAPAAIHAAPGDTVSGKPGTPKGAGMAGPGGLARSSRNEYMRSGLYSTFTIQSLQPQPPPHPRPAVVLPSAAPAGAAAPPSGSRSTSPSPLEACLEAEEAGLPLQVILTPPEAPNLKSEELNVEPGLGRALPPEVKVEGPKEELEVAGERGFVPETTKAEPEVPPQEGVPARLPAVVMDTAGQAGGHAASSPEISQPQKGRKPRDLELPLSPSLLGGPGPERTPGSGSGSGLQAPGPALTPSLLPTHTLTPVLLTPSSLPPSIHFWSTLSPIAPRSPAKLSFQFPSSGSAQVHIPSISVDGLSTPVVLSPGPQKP
# Summary of the method: as §1
# [3] = target: T3, GABPA (Homo sapiens, UniProt Q06546 1-454); conditions: protein: recombinant; tags: N-terminal GST; dsDNA, one strand shown
# T3 sequence: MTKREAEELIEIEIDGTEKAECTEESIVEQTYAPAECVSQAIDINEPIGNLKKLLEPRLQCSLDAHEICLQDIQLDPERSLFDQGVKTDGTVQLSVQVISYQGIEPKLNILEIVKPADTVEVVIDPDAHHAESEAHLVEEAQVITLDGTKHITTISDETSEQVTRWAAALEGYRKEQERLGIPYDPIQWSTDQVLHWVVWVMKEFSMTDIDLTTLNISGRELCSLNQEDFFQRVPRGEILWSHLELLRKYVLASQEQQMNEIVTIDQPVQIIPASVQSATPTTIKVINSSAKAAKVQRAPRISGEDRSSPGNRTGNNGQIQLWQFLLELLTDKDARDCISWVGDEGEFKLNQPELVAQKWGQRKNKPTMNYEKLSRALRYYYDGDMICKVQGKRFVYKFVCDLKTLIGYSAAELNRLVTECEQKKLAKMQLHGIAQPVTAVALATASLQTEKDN
# Summary of the method: as §1
# [4] = target: T4, ERG (Homo sapiens, UniProt P11308 1-479); conditions: protein: recombinant; tags: N-terminal GST; dsDNA, one strand shown
# T4 sequence: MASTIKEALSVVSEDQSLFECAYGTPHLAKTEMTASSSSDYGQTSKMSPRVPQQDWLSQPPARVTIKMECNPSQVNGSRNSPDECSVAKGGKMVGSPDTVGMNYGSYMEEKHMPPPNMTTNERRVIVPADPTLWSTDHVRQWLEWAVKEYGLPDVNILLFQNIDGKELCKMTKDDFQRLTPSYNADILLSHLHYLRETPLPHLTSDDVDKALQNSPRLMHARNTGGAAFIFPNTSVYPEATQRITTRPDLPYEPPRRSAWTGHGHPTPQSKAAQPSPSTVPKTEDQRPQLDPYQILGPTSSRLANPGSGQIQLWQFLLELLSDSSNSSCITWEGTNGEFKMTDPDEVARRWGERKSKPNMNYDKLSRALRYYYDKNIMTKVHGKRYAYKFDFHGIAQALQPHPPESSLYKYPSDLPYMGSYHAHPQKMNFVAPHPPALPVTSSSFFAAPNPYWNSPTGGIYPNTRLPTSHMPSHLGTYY
# Summary of the method: as §1
# [5] = target: ELF1 (Homo sapiens, UniProt P32519 1-619); conditions: protein: recombinant; tags: N-terminal GST; dsDNA, one strand shown
# ELF1, sequence (P32519 whole entry): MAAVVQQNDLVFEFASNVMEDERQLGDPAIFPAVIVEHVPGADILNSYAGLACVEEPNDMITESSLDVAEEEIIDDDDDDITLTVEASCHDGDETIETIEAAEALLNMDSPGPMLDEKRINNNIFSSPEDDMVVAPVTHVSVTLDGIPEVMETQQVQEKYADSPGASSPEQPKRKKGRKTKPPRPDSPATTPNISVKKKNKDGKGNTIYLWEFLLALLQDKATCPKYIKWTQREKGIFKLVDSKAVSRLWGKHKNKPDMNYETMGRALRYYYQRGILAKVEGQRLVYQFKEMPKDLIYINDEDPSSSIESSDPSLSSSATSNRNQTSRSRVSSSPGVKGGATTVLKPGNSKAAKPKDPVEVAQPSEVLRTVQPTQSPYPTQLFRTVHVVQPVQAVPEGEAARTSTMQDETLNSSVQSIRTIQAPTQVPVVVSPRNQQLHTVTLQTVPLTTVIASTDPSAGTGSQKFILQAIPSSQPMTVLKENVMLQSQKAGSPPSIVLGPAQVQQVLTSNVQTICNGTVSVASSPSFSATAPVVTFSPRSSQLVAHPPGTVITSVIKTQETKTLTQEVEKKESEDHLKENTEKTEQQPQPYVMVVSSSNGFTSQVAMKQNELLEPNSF
# Summary of the method: as §1
# [6] = target: T5, EHF (Homo sapiens, UniProt Q9NZC4 1-300); conditions: protein: recombinant; tags: N-terminal GST; dsDNA, one strand shown
# T5 sequence: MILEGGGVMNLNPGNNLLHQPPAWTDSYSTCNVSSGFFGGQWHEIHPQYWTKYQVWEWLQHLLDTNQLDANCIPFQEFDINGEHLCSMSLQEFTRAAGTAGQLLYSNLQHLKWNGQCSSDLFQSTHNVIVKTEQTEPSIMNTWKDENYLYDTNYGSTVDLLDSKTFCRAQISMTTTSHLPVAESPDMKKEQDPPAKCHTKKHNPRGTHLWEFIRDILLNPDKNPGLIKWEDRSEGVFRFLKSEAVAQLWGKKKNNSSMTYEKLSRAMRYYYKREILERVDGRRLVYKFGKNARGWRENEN
# Summary of the method: as §1
# [7] = target: SPI1 (Homo sapiens, UniProt P17947 1-270); conditions: protein: recombinant; tags: N-terminal GST; dsDNA, one strand shown
# Summary of the method: as §1
# [8] = target: SPIB (Homo sapiens, UniProt Q01892 1-262); conditions: protein: recombinant; tags: N-terminal GST; dsDNA, one strand shown
# SPIB, sequence (Q01892 whole entry): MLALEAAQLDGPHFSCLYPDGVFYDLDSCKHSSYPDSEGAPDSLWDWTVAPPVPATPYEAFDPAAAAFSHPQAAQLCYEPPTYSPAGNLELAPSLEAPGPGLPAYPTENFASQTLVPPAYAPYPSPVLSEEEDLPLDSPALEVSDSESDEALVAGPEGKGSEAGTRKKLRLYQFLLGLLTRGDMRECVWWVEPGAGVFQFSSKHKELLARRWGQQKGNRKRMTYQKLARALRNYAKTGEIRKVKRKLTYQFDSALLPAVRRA
# Summary of the method: as §1
# [9] = target: T6, FEV (Homo sapiens, UniProt Q99581 1-238); conditions: protein: recombinant; tags: N-terminal GST; dsDNA, one strand shown
# T6 sequence: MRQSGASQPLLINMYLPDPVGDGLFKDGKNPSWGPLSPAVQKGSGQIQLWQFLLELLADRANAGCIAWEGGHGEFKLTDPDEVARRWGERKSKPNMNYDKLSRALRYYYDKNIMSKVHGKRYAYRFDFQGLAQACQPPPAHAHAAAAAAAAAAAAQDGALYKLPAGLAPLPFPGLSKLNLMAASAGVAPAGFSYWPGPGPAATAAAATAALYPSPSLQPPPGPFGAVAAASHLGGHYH
# Summary of the method: as §1
# [10] = target: ETV5 (Homo sapiens, UniProt P41161 1-510); conditions: protein: recombinant; tags: N-terminal GST; dsDNA, one strand shown
# ETV5, sequence (P41161 whole entry): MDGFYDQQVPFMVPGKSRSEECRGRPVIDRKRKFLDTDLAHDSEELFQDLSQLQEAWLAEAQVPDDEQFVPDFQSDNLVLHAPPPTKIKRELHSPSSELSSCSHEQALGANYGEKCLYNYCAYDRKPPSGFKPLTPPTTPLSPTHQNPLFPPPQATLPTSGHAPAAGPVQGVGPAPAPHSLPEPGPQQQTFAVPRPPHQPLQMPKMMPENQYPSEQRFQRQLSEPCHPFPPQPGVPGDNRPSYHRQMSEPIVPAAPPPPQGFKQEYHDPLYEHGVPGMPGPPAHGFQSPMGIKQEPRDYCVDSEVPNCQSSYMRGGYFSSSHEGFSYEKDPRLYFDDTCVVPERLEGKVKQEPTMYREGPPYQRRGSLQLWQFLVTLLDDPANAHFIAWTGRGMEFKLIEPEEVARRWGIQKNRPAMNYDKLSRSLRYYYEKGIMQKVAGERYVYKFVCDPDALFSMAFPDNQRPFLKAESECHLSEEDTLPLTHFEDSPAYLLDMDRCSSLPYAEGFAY
# Summary of the method: as §1
# [11] = target: HSF1 (Homo sapiens, UniProt Q00613 1-529); conditions: protein: recombinant; tags: N-terminal GST; chain copies: 3; dsDNA, one strand shown
# HSF1, sequence (Q00613 whole entry): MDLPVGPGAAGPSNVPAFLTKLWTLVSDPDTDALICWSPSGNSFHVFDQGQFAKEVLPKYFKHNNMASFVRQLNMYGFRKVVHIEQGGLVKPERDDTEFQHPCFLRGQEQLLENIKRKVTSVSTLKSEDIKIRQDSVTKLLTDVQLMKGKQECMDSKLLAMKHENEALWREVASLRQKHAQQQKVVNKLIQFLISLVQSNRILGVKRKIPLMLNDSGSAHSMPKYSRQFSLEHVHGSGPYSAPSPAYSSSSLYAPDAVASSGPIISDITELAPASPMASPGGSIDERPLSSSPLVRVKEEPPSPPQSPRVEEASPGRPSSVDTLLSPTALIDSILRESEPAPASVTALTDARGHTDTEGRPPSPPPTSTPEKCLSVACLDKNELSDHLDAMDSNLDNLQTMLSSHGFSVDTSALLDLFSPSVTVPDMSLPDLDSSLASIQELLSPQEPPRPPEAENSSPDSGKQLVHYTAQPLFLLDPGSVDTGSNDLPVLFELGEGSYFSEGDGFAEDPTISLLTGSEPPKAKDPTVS
# Summary of the method: as §1
# [12] = target: T7, SPIC (Homo sapiens, UniProt Q8N5J4 1-248); conditions: protein: recombinant; tags: N-terminal GST; dsDNA, one strand shown
# T7 sequence: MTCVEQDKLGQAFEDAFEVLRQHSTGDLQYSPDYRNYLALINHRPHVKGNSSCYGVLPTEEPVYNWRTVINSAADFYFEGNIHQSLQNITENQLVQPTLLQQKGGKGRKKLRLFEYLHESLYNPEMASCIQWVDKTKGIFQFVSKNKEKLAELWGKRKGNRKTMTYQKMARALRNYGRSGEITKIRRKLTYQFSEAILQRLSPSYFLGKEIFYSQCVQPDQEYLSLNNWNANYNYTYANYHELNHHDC
# Summary of the method: as §1
# [13] = target: ELF4 (Homo sapiens, UniProt Q99607 1-663); conditions: protein: recombinant; tags: N-terminal GST; dsDNA, one strand shown
# ELF4, sequence (Q99607 whole entry): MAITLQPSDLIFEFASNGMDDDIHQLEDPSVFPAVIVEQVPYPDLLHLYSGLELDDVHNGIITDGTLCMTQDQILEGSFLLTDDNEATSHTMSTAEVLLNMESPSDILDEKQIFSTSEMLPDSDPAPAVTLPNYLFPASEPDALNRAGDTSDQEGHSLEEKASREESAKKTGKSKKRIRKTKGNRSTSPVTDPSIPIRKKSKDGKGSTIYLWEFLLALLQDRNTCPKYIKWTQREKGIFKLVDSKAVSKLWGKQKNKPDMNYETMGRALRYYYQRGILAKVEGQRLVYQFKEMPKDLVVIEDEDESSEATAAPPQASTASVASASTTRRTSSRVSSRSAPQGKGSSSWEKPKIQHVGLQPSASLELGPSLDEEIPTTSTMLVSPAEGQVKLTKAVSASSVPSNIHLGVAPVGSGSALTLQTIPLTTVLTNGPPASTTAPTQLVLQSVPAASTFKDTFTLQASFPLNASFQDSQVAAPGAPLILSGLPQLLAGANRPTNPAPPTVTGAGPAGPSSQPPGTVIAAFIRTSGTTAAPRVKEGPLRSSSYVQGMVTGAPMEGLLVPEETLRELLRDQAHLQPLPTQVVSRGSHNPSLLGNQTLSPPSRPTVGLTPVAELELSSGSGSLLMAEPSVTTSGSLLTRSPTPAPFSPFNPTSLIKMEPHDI
# Summary of the method: as §1
# [14] = target: T8, ELK4 (Homo sapiens, UniProt P28324-2 1-405); conditions: protein: recombinant; tags: N-terminal GST; dsDNA, one strand shown
# T8 sequence: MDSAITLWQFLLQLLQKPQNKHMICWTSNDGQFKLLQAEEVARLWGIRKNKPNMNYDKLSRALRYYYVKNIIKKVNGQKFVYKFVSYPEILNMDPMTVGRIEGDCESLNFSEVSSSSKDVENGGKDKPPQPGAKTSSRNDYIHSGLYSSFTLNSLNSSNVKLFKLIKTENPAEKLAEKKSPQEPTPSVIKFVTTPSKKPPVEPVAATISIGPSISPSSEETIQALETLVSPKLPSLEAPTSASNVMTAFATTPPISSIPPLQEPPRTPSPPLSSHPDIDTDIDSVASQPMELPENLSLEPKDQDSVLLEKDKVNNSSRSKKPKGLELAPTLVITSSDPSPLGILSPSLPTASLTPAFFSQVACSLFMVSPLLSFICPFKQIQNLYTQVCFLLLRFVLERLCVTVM
# Summary of the method: as §1
# [15] = target: T9, ETV2 (Homo sapiens, UniProt O00321 1-342); conditions: protein: recombinant; tags: N-terminal GST; dsDNA, one strand shown
# T9 sequence: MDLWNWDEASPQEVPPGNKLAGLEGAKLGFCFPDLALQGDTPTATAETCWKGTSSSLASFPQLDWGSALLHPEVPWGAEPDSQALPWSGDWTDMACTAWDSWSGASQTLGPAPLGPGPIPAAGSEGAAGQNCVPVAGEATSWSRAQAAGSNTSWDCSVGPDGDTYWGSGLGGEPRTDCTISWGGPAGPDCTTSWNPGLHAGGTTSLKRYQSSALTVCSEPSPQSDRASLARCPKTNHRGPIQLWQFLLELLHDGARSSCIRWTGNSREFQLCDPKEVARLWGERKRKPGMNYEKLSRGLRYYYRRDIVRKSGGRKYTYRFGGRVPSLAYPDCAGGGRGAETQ
# Summary of the method: as §1
# [16] = target: T10, ELF3 (Homo sapiens, UniProt P78545 1-371); conditions: protein: recombinant; tags: N-terminal GST; dsDNA, one strand shown
# T10 sequence: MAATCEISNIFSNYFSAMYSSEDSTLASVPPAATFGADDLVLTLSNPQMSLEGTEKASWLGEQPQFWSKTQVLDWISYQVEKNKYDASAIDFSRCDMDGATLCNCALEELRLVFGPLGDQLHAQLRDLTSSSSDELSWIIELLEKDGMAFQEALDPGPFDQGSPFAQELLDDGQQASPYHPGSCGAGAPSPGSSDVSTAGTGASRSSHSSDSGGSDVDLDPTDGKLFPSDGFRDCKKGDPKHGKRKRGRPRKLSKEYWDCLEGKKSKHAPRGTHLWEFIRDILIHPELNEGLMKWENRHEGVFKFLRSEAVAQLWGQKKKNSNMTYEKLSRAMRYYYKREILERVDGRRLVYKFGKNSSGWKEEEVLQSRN
# Summary of the method: as §1
# [17] = target: CRX (Homo sapiens, UniProt O43186 1-299); conditions: protein: recombinant; tags: N-terminal GST; dsDNA, one strand shown
# CRX, sequence (O43186 whole entry): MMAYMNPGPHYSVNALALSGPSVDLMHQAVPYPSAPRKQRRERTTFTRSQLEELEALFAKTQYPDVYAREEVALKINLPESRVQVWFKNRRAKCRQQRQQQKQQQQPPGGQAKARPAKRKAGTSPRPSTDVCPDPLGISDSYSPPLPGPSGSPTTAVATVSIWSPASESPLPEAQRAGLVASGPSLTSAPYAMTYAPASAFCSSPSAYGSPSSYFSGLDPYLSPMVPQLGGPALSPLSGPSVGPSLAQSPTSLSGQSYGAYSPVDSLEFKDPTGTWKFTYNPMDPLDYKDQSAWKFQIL
# Summary of the method: as §1
# [18] = target: ETV1 (Homo sapiens, UniProt P50549 1-477); conditions: protein: recombinant; tags: N-terminal GST; dsDNA, one strand shown
# ETV1, sequence (P50549 whole entry): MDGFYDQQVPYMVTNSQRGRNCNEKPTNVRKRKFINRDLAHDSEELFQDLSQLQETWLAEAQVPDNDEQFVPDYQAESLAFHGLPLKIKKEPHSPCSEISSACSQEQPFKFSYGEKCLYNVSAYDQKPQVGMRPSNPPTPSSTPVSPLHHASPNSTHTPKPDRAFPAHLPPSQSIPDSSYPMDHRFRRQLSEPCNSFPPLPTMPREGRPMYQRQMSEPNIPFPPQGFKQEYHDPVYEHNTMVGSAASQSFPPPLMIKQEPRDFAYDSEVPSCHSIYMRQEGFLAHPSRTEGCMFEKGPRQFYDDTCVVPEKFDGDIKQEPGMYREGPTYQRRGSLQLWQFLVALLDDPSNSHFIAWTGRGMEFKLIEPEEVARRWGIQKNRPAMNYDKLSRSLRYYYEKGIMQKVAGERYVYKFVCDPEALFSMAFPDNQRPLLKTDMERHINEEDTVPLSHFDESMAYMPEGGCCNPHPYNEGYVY
# Summary of the method: as §1
sequence,measurement,setting,value
TAGATT,binding signal,[1],"1.17 fold enrichment (6-mer frequency, TF over GST control)"
same,binding signal,[2],"1.2 fold enrichment (6-mer frequency, TF over GST control)"
same,binding signal,[3],"1.18 fold enrichment (6-mer frequency, TF over GST control)"
same,binding signal,[4],"1.2 fold enrichment (6-mer frequency, TF over GST control)"
same,binding signal,[5],"1.17 fold enrichment (6-mer frequency, TF over GST control)"
same,binding signal,[6],"1.24 fold enrichment (6-mer frequency, TF over GST control)"
same,binding signal,[7],"1.16 fold enrichment (6-mer frequency, TF over GST control)"
same,binding signal,[8],"1.24 fold enrichment (6-mer frequency, TF over GST control)"
same,binding signal,[9],"1.14 fold enrichment (6-mer frequency, TF over GST control)"
same,binding signal,[10],"1.12 fold enrichment (6-mer frequency, TF over GST control)"
same,binding signal,[11],"2.19 fold enrichment (6-mer frequency, TF over GST control)"
same,binding signal,[12],"1.28 fold enrichment (6-mer frequency, TF over GST control)"
same,binding signal,[13],"1.19 fold enrichment (6-mer frequency, TF over GST control)"
same,binding signal,[14],"1.29 fold enrichment (6-mer frequency, TF over GST control)"
same,binding signal,[15],"1.13 fold enrichment (6-mer frequency, TF over GST control)"
same,binding signal,[16],"1.07 fold enrichment (6-mer frequency, TF over GST control)"
same,binding signal,[17],"2.29 fold enrichment (6-mer frequency, TF over GST control)"
same,binding signal,[18],"1.22 fold enrichment (6-mer frequency, TF over GST control)"
